Screening data from PubChem.
VP16 counter: counter-screen for ROR gamma inhibitors: Gal4-VP16 reporter. Drosophila S2 Gal4-VP16 UAS-luciferase, luminescence, 20 h. Potency, µM (doses to about 53.6 µM), for inactives: at the top dose activity, negative = inhibition, actives largely listed as inhibitors. 3.5% of 310,000 active. AID 2546;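 also: Gal4-VP16 expression switched on by copper sulfate through the metallothionein promoter; nearly all actives have a fitted effect of over 50% in size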
Sfp PPTase inh: blocks B. subtilis Sfp PPTase activity; Biochemical Sfp PPTase activity, qHTS; Potency, µM, for the others: largest response in the series, negative = inhibition, usual class: inhibitors; Q9F4F7; 3.5% of 310,000 active;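 also: the enzyme is Sfp with the accession as filed and its product quenches rhodamine fluorescence; 0% = enzyme reaction without inhibitor and -100% = no enzyme wells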
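Fluorescence-quenching assay: 15 nM Sfp-PPTase preincubated 15 min at room temperature with compound, then 5 uM rhodamine-CoA and 12.5 uM BHQ-2-labelled YbbR peptide added. Fluorescence (ex 525/em 598 nm) read at start and after 30 min; difference gives rate.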
ALDH1A1 block: blocks purified human ALDH1A1 activity. P00352. Purified ALDH1A1, NADH fluorescence, propionaldehyde substrate. Potency, µM (series often up to 75.3 µM), inactives show at the top dose activity, negative = inhibition, hits mostly inhibitors. 7.3% of 220,000 active; active = well fitted inhibition curve with a large enough effect, not every such curve was filed as active; inconclusive = small, poorly fitted or top-dose-only effect, or another doubt; inactive = no such curve, though single readings can be large or run the other way;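 also: plate controls were no enzyme wells and a reference inhibitor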
Target sequence (P00352 whole entry, looked up): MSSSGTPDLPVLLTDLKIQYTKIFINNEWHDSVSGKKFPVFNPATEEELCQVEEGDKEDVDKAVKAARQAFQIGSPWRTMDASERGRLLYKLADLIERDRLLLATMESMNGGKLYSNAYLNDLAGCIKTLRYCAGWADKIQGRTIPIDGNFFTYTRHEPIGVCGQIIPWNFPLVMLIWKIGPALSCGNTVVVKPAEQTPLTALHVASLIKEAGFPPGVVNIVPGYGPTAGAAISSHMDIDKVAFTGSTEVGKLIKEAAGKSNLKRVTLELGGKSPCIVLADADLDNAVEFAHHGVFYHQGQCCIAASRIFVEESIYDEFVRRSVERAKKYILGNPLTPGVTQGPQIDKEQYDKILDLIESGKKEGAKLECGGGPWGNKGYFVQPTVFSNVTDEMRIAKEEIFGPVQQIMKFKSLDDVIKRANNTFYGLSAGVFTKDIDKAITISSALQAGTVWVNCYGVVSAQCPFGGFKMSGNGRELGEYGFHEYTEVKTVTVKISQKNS
RORg inh: blocks mouse ROR gamma transcriptional activity; 5.4% of 310,000 active; Potency, µM (series often up to 53.6 µM), without a hit: at the highest dose activity change, negative = inhibition, most hits filed as inhibitors; Drosophila S2 Gal4-RORgamma UAS-luciferase reporter, 20 h; P51450; AID 2551; also: nearly all actives have a fitted effect of over 60% in size
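Using a luciferase readout, inhibitors were identified by reduced reporter activity in Drosophila cells coexpressing a copper-inducible Gal4–ROR gamma fusion and UAS-driven Photinus luciferase, incubated 20 hr after 700 uM copper sulfate.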
PLK1 PBD inh: blocks phosphopeptide binding to human PLK1 polo-box domain; Potency, µM, for inactives: max response, negative = inhibition, usual class: inhibitors; P53350; 2.8% of 360,000 active; Plk1 PBD binding of FITC phosphopeptide, fluorescence polarization; also: series mostly up to about 57 µM; nearly all actives have a fitted effect of over 65% in size
Numbers without * were called inactive; ? = inconclusive; · = no result given; [ ] = another dose, or the depositor's remark. This is a sample that favours compounds with a hit; in the whole collection about 12% have one here. Unless noted, calls follow the shape of the dose curve; as a rule, active = well fitted curve in the direction sought with a large enough effect; inconclusive = small, poorly fitted or top-dose-only effect, or another doubt; inactive = no such curve, though single readings can be large; an effect the other way counts as inactive or inconclusive. Unless noted, % is scaled to controls: 0 for no effect and ±100 for the full control effect; potency is read from the fitted curve at half-maximal effect.

SMILES	VP16 counter	Sfp PPTase inh	ALDH1A1 block	RORg inh	PLK1 PBD inh
O=C(/C=C\c1ccccc1[N+](=O)[O-])Nc1ccccc1	21.9%	17.8%	-2.1%	38.7%	-4.7%
CCN(CC)c1ccc(/C=N/NC(=O)CNC(=O)C2COc3ccccc3O2)c(O)c1 (configuration not stated)	2.82µM*	16.5%	·	2.82µM*	2.7%
O=c1c2cc(N3CCOCC3)ccc2[nH]c(=S)n1Cc1ccco1	?	7.94µM*	?	14.1µM*	?
O=C1NN(c2ccccc2)C(=O)/C1=C/c1ccc(-c2ccc(C(=O)O)cc2)o1	-8.6%	-1.2%	·	22.3%	21.2µM*
CCCCN(C=O)c1c(CC)nc2ccc(C(=O)NCc3cccs3)cn12	·	·	·	·	-0.4%
O=C(CSc1cnc2ccccc2n1)c1ccc(F)cc1	-3.3%	-61.3%	25.1µM*	-24.6%	?
C/C(=N\NC(=O)c1ccc(O)cc1O)c1cccnc1	?	-1.1%	·	5.62µM*	5.3%
C[C@@H](NC(=O)C1(N)CCCC1)C(=O)O	·	·	15.9%[13.5 µM]	·	·
COc1ccc(S(=O)(=O)NCc2ccc(C(=O)O)cc2)cc1	-13.0%	0.6%	8.7%	-15.7%	-0.3%
COc1ccc(Cl)cc1NC(=S)Nc1ccccc1F	?	?	-8.3%	?	-14.5%
O=C(NC(=S)Nc1cc(Cl)ccc1N1CCOCC1)c1ccccc1[N+](=O)[O-]	3.55µM*	-0.3%	·	3.55µM*	-23.7%
O=C(CCS(=O)(=O)c1cccc2nsnc12)N1CCN(Cc2ccc3c(c2)OCO3)CC1	-5.5%	0.9%	?	-11.6%	-6.6%
O=C(NNC(=O)c1ccc(S(=O)(=O)N2CCOCC2)cc1)c1ccccc1	-5.2%	4.6%	·	29.0%	-3.4%
COc1ccc(-n2nc3c(N4CCC(C(=O)NCC(C)c5ccccc5)CC4)nnc(C)c3c2C)cc1 (configuration not stated)	20µM*	13.4%	·	-30.5%	6.7µM*
C/C(=N/NC(=O)c1ccc(C(C)(C)C)cc1)c1ccccn1	·	·	·	·	-1.2%
CC(Sc1nnc2ccccn12)C(=O)Nc1ccc(Cl)cn1 (configuration not stated)	0.3%	8.9%	15.1%	22.7%	-8.7%
COc1cccc([C@@H]2Oc3ccc(Br)cc3C(=O)[C@H]2OC(=O)Nc2cc(OC)c(OC)c(OC)c2)c1	-22.3%	9.4%	-2.3%	?	·
O=C(Nc1ccc(F)c(Cl)c1)C1Cc2c(-c3ccccc3Oc3ccccc3)ccnc2O1 (configuration not stated)	·	·	·	·	-2.2%
COc1ccc(NC(=S)NNC(=O)CNc2ccc(Cl)cc2)cc1	7.94µM*	79.4µM*	10µM*	5.62µM*	26.7µM*
CC1CCN(C(=S)c2ccc([N+](=O)[O-])cc2)CC1	14.3%	44.7µM*	?	2.7%	23.8µM*
NC(=S)N/N=C/c1ccccc1[N+](=O)[O-]	?	4.47µM*	22.4µM*	-4.8%	?
Cc1cc(C)c2nc(NNC(=O)c3ccc(S(=O)(=O)N4CCc5ccccc5C4)cc3)sc2c1	3.16µM*	-2.0%	?	1.58µM*	-1.3%
CN(C)c1ccc(C=c2c3ccccc3n3c2c2ccccc2[n+]3C)cc1	·	·	·	·	23.8µM*
O=C(N/N=C(\CC(=O)c1cccs1)C(F)(F)F)c1cccnc1	-4.0%	19.1%	20µM*	-34.2%	-16.5%
Cc1ccc(NCC(=O)c2ccc(C)cc2)cc1	?	3.4%	·	?	-9.6%
SMILES	VP16 counter	Sfp PPTase inh	ALDH1A1 block	RORg inh	PLK1 PBD inh
COc1ccc(-c2nnc(SCC(=O)N3CCOCC3)o2)cc1	-10.6%	14.9%	6.2%	-24.0%	-9.7%
Cc1ccc(/C=N/NC(=S)NC2CCS(=O)(=O)C2)cc1 (configuration not stated)	5.01µM*	?	-0.9%	7.94µM*	-0.7%
COC(=O)c1ccc(NC2CC(=O)N(c3ccccc3C)C2=O)cc1 (configuration not stated)	-1.6%	-16.9%	12.6µM*	27.1%	-4.8%
Cc1noc(C)c1C(=O)N1CCC[C@@]2(CCN(c3cccc(-c4ccccc4)c3)C2)C1	0.0%	2.1%	-7.8%	7.3%	·
Clc1cccc(CSc2ccc(-c3ccco3)nn2)c1	?	35.5µM*	25.1µM*	11.6%	-12.1%
CC(=O)Nc1cc(-c2ccc(C(=O)N3CCOCC3)cc2)cn2c(-c3ccc(S(C)(=O)=O)cc3)cnc12	·	·	·	·	-28.0%
Cc1cccc(NC(=S)NC(=O)CCc2ccccc2)c1C	?	?	12.6µM*	2.51µM*	-10.7%
Cc1c(C(=O)OC2CCCC2C)[nH]c2c1C(=O)CCC2 (configuration not stated)	-14.7%	-22.4%	8.91µM*	?	-15.9%
CCc1ccccc1NC(=S)N1N=CCC1c1ccccc1 (configuration not stated)	7.94µM*	18.6%	?	3.16µM*	-9.0%
C/C(=N\NC(=O)c1cccc(Br)c1)c1ccccn1	0.0282µM*	18.0%	·	0.1µM*	7.4%
COc1ccccc1CNC(=O)c1ccoc1C	3.7%	-22.9%	?	2.1%	-17.2%
C(=N\Nc1nc2ccccc2[nH]1)/c1ccncc1	?	4.8%	-3.9%	15.4%	-16.5%
Cc1ccc(-n2nnnc2-c2cnn(-c3ccc(F)cc3)c2C(F)(F)F)cc1	22.4µM*	3.9%	-11.9%	?	-4.8%
O=C(c1ccc(Cl)cc1)N1CCN(C(=O)c2ccco2)CC1	-5.2%	1.6%	25.1µM*	-9.6%	-8.6%
C/C(=N\NC(=O)C1CCCN(S(=O)(=O)c2ccccc2)C1)c1ccccn1 (configuration not stated)	5.01µM*	8.6%	?	2.82µM*	-2.3%
Cc1cc(NS(=O)(=O)c2ccc(NC(=O)CSc3nc4sc(C(=O)O)c(C)c4c(=O)[nH]3)cc2)no1	5.6%	11.5%	-1.7%	3.8%	26.7µM*
COc1ccc(CN2C(=O)NC3(CCCC3)C2=O)cc1F	6.7%	15.3%	-3.9%	18.1%	-1.2%
O=C(Nc1nnc(-c2cccnc2)o1)c1cccc([N+](=O)[O-])c1	1.12µM*	6.8%	11.1%	0.794µM*	·
O=C1CCC[C@H]2OC12[C@@H](O)CCc1ccccc1 (some centres not stated)	-9.8%[10 µM]	18.4%	22.6%[13.5 µM]	-18.0%[10 µM]	·
O=C(Nc1cccc(O)c1)c1noc2c1CCc1ccccc1-2	1.41µM*	-33.3%	-1.9%	0.355µM*	0.4%
COC(=O)C1=C(C)N(Cc2ccccc2)C(=NCC(C)C)N[C@H]1c1ccccc1	-6.2%	17.2%	·	1.1%	-9.4%
Nc1nc(=O)n(C2OC(CO)C(O)C2O)cc1Cl (configuration not stated)	-12.5%	-29.2%	5.2%	-19.4%	·
CC(C)CNC(=O)O	·	·	-9.5%[13.5 µM]	·	·
